The test system of this assay is RXRa DBDmut IVT, anti-RXR (DBD mutation: RXRa K156A/R161A, NR concentration 90 nM). Briefly: PBM binding z-score (relative to random genomic background probes); higher = stronger binding; sequences stand for … in GC…GCGATTGACAGCGTAGAATGAAGG
The procedure, abridged: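 Ligand-free nuclear receptor dimers were applied to custom Agilent 4×180K protein-binding microarrays whose double-stranded probes carried direct-repeat seeds, single-nucleotide variants, half-site ablations and random human genomic background sequences in 34-nt variable regions. Incubation lasted 1 h. Binding z-scores were computed against the random background probes from regression-normalized fluorescence.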
ATCTCTAGGTAAAGTCCAGTGAAAGATCGATAGA: the PBM binding z-score came to 0.396.
AGAACGAGGGCAATGAGTTGATAGGACGGGTGGC yielded a PBM binding z-score of 2.23.
For ATGTCTAGGTAAAAGTTCAGTGAATCCCGAGGAT, the PBM binding z-score is 0.508.
In the case of ATACCAAGGGGATCGTGAGGTCGTTGATACTAAC, the PBM binding z-score was found to be 0.533.
The same measure for GCGACTGGGGCAAAGCAGGTTACCGTAAGGTTGG: -0.47.
Regarding ATAGCAAGGTGATCGTGAGGTCGTTGATACTAAC, the PBM binding z-score came to 0.231.
On to TCATATAGGTAAAAGGTGAAAGTCGGTGTGGTAA, for which the PBM binding z-score is 1.87.
Turning to AGAATGAGGTTATGCGTAGATCAGGGAAGAAAGT, the PBM binding z-score was 1.23.
Sequence CGTACGAGGGCATGAGTTGATAGCAAATGCCGAT returned a PBM binding z-score of 2.36.
The value for TCTTGTAGATCAAGCAGGTTAAGCAAGCCTGAGT was 0.344; that for AATACAGGCTCACTAGGCCAGAGTAGGTACGAAT was -0.214.
As for GGAACGAGGGCCAAGTTGATAGCATCTGTCGACG, the PBM binding z-score stood at 0.125.
The same measure for CCTAGTTGGTCAGGAGGACACACACCGGATATGA: -0.252; for GCTTACGGGTCAAAGGTTATAGCTTGAATAGAAT: 2.37; for TATACAGGGTCAAAGGCCCGAGTACGAATGTCGA: 2.83.
Take TCTATAAGTTGAAGGGCAACCGACGAGTCCGTTT: the PBM binding z-score was determined as 1.59.
As to CCAGACAGGTGAGCAGGTAACTCAGCCTCGATTA, the PBM binding z-score was -0.0126.
The same measure for ACTAGCAGGCCAATTTTGGGTCACTCAAACAAAG: -0.264; for CGTCCAAGTTCAAGGTCAGTGAAAGAGACTCGAA: 4.51.
The value for CGTCCAAGATCAAAGGTCAGTGAAGAGATGACGG was 0.609; that for CGTCAAAGTTCAAGGTAACGTAACAGAAAGCAGC was 4.03.
Regarding TGAATAAGGTTAAAGATCAGGGAACGTGGCGTCG, the PBM binding z-score stood at 0.599.
Consider CGTCCAAGGTCAATGCTAGGTCAATGAAAGCATT, for which the PBM binding z-score came to 3.4.
For TAGCCTAGGTCATTGGGCCACTATAGTACGCATC, the PBM binding z-score amounted to 1.92.
Consider GCACATAGGTAATACAAGGTGAAAGTCCGATTGT, for which the PBM binding z-score was found to be 0.115.
For the sequence TCATATAGGTACAGGTGAAAGTCGAACGATATGA, the PBM binding z-score turned out to be 0.797.
On to CCTCGGAGGACAACAGGAGGCCAGAGCTGCCAGA, for which the PBM binding z-score was -0.152.
CCTGCTAGGTCAGGGTCAGCTAATCTACAGTATG came in with a PBM binding z-score of 1.37.
As to GCAGAGAGGTGAAACGCAGGTAACTCAGGGTGGC, the PBM binding z-score came out at 0.025.
For CGAACTAGGTCAGTGACAGGACAGTGAATAGTAA, the PBM binding z-score worked out at 0.653.
The value for GCTTATGGGTCAAAGGTTATAGCATGAATAGAAT was 2.11; that for CCTTACGGGTCACTCCGGGTTATAGCATCGGAGT was 1.3; that for GGAACGAGGGCACGTTGATAGCAGAGTTTGATGG was 2.
In the case of GGAACGAGGGCAAAGTTGATATCATCTGTCGACG, the PBM binding z-score was determined as 2.81.
ACTACTAGTTGAGACGAGGGCAACCGATAGGTTG gave a PBM binding z-score of 0.00344.
The same measure for CGTCCAAGGGCAAAGGTCAGTGAAGAGATGACGG: 1.64; for ATATGTAGGTTAGCTGGGTTCATTCAGACTAGGC: 2.97; for CCGAGTAGGTTATGGGTCATTCAGGCAACGGTGA: 0.565.
GCTGCTAGGTCAGGGTGGTCAGCTAACGGGTACG: the PBM binding z-score came out at 0.223.
